A number with no mark means an inactive call. Results filed as inconclusive are left out. Where a call stands in place of a potency, no number is given. Calls of active or inactive are those of the source. Unless noted, the call rests on the fitted dose curve.
Legend:
[1] = Nuclear factor erythroid 2-related factor 2/antioxidant responsive element (Nrf2/ARE) small molecule agonists: qHTS cell viability counter screen in human keratinocytes (AID 1919968; active means well fitted curve in the direction sought with a large enough effect in the repeat runs; an effect the other way counts as inactive or inconclusive; further: nearly all actives have a fitted effect of over 55% in size)
Method in brief: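 KeratinoSens cells (HaCaT keratinocytes stably carrying an ARE-luciferase reporter) were seeded at 1,500 cells/well and rested 5 h at 37 C/5% CO2. They were then exposed to compounds in DMSO for 23 h. Viability was read by CellTiter-Fluor fluorescence after 1 h.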

[2] = Nuclear factor erythroid 2-related factor 2/antioxidant responsive element (Nrf2/ARE) small molecule agonists: luciferase reporter gene qHTS assay in human keratinocytes (AID 1919969); further: nearly all actives have a fitted effect of over 35% in size
[3] = target: Gonadotropin-releasing hormone receptor (Homo sapiens) (UniProt P30968); experiment: Human gonadotropin-releasing hormone receptor (GnRHR) small molecule agonists, calcium flux assay in GnRHR-HEK293 cells (AID 1920063); further: nearly all actives have a fitted effect of over 35% in size
Method in brief: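 HEK293 cells stably expressing human GnRHR were plated 18 h at 37 °C, loaded with calcium dye 1 h at 37 °C, then given compound in agonist mode; fluorescence (Ex/Em 480/540) read kinetically for 3 min at 1 s intervals.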

[4] = target: KiSS-1 receptor (Homo sapiens) (UniProt Q969F8); experiment: Human kisspeptin (KISS1R) small molecule agonists, calcium flux assay in KISS1R-HEK293 cells (AID 1920064; active means well fitted curve in the direction sought with a large enough effect in the repeat runs; an effect the other way counts as inactive or inconclusive)
Method in brief: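 HEK293 cells stably expressing human KISS1R were plated 18 h at 37 °C, loaded with calcium dye for 1 h at 37 °C, then given compound by pin tool. Fluorescence (Ex/Em 480/540) was read kinetically for 3 min.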

[5] = G protein-coupled receptor (GPCR) small molecule agonists, calcium flux assay: HEK293 wild type cell line counter screen (AID 1920065)
Method in brief: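 Cells were plated and cultured 18 h at 37 C/5% CO2, then loaded with calcium dye for 1 h at 37 C. Compounds in DMSO were pin-transferred in agonist mode, and fluorescence (Ex/Em 480/540) was read kinetically for 3 min at 1 s intervals.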

[6] = p53 small molecule agonists, cell-based qHTS assay with human liver microsomes (AID 1963577)
Method in brief: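 Fluorescence of the beta-lactamase reporter in p53RE-bla cells, detected with LiveBLAzer substrate (2 h, room temperature, dark), served as the read-out after 16 h compound exposure at 37 C with human liver microsomes and NADPH, each 0.5 mg/mL final.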

[7] = p53 small molecule agonists, cell-based qHTS assay with rat liver microsomes (AID 1963578)
Method in brief: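 Cells carrying a p53 response element–beta-lactamase reporter were plated and rested 5 h, then dosed with compound in DMSO plus rat liver microsomes and NADPH, each at 0.5 mg/mL final. After 16 h at 37 C, LiveBLAzer substrate was added for 2 h.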

[8] = p53 small molecule agonists, cell-based qHTS assay with human liver microsomes: qHTS cell viability counter screen (AID 1963579); further: nearly all actives have a fitted effect of over 45% in size
Method in brief: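 Cytotoxicity counter screen: p53RE-bla, 4,000 cells/well; 5 h settle, 37 C/5% CO2; cpd + HLM 0.5 mg/mL + NADPH 0.5 mg/mL (final); 16 h, 37 C; CellTiter-Glo, 30 min RT, luminescence.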

[9] = p53 small molecule agonists, cell-based qHTS assay with rat liver microsomes: qHTS cell viability counter screen (AID 1963580); further: nearly all actives have a fitted effect of over 45% in size; further: potency means the concentration at half of the fitted maximal effect
Method in brief: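 Viability is assessed in parallel with the p53 reporter read: HCT-116 p53RE-bla cells receive compounds plus rat microsomes and NADPH (0.5 mg/mL final apiece), incubate 16 h at 37 C, and then CellTiter-Glo luminescence is recorded.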

[10] = p53 small molecule agonists, cell-based qHTS assay: qHTS cell viability counter screen (AID 1963581); further: nearly all actives have a fitted effect of over 45% in size
Method in brief: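 p53RE-bla HCT-116 cells were exposed to compounds for 16 h at 37 C; after the beta-lactamase FRET read in the same wells, CellTiter-Glo was added and luminescence (intracellular ATP) read after 30 min at room temperature.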

[11] = p53 small molecule agonists, cell-based qHTS assay (AID 1963582; active means well fitted activation curve with a large enough effect in the signal ratio in the repeat runs, not every such curve was filed as active; the % refers to the signal ratio)
Method in brief: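 p53RE-bla beta-lactamase reporter cells rested 5 h at 37 C/5% CO2, then received compounds in DMSO by pin transfer and were incubated 16 h at 37 C. LiveBLAzer B/G FRET substrate was loaded for 2 h at room temperature before fluorescence reading.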

[12] = target: 5-hydroxytryptamine receptor 2A (Homo sapiens) (UniProt P28223); experiment: 5-hydroxytryptamine receptor 2A (HTR2A) small molecule antagonists, cell-based qHTS assay (AID 1963586); further: nearly all actives have a fitted effect of over 45% in size
Method in brief: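 Antagonist-mode intracellular calcium assay: DOI (4 nM) added after 5 min compound pre-incubation at room temperature to dye-loaded HTR2A-CHO cells. Fluorescence followed for 3 min, sampled every second.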

[13] = target: 5-hydroxytryptamine receptor 2A (Homo sapiens) (UniProt P28223); experiment: 5-hydroxytryptamine receptor 2A (HTR2A) small molecule agonists, cell-based qHTS assay (AID 1963587); further: nearly all actives have a fitted effect of over 30% in size
Method in brief: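 CHO cells stably expressing human HTR2A, plated 18 h, loaded with calcium dye 1 h at 37 C. Agonist mode: compounds added and intracellular calcium fluorescence recorded kinetically for 2 min at 1 sec intervals.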

[14] = target: Muscarinic acetylcholine receptor M1 (Homo sapiens) (UniProt P11229); experiment: Cholinergic receptor muscarinic 1 (CHRM1) small molecule antagonists, cell-based qHTS assay (AID 1963588); further: nearly all actives have a fitted effect of over 40% in size
Method in brief: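 CHRM1-CHO calcium-flux assay, antagonist mode. Cells were seeded 18 h, dye-loaded 1 h at 37 C and given compound for 5 min at RT, then acetylcholine was added at 50nM. FDSS fluorescence was read 3 min; 15 concentrations, three runs.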

[15] = target: Muscarinic acetylcholine receptor M1 (Homo sapiens) (UniProt P11229); experiment: Cholinergic receptor muscarinic 1 (CHRM1) small molecule agonists, cell-based qHTS assay (AID 1963589); further: nearly all actives have a fitted effect of over 35% in size
Method in brief: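 CHO cells stably expressing human CHRM1, seeded 18 h at 37 C/5% CO2, dye-loaded 1 h at 37 C, then given compound in agonist mode; intracellular calcium fluorescence read kinetically at 1 s intervals. Fifteen concentrations, three independent runs.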

[16] = cAMP Responsive Elements (CRE) small molecule agonists, cell-based qHTS assay (AID 1963590)
Method in brief: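 CRE-bla HEK 293T cells in DMEM with 10% dialyzed FBS, NEAA, pyruvate and 25 mM HEPES were plated 18 h at 37 C/5% CO2, then exposed to compounds in DMSO for 3 h before LiveBLAzer B/G FRET substrate addition.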

[17] = cAMP Responsive Elements (CRE) small molecule antagonists, cell-based qHTS assay (AID 1963591; active means well fitted inhibition curve with a large enough effect in the signal ratio in the repeat runs, not every such curve was filed as active; the % refers to the signal ratio)
Method in brief: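 CRE-bla HEK293T cells were plated 18 h at 37 °C/5% CO2, pinned with compound in DMSO, then stimulated with NKH477 at 0.25 uM final for 3 h. LiveBLAzer B/G FRET substrate was added and plates incubated 2 h at room temperature.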

[18] = target: Beta-2 adrenergic receptor (Homo sapiens) (UniProt P07550); experiment: Adrenergic beta2 receptor (ADRB2) small molecule antagonists, cell-based qHTS assay (AID 1963592); further: nearly all actives have a fitted effect of over 50% in size; further: potency means the concentration at half of the fitted maximal effect
Method in brief: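 Cells (CHO, stable ADRB2 overexpression) incubated 18-20hr at 37C; compounds added from DMSO; agonist mix (1nM isoproterenol, 100uM IBMX, 25uM Ro-20-1724) added; 0.5hr RT; d2-cAMP and anti-cAMP-cryptate added; 1hr RT; 665/615 nm read.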

[19] = target: D(2) dopamine receptor (Homo sapiens) (UniProt P14416); experiment: Dopamine D2 receptor (DRD2) small molecule agonists, cell-based qHTS assay (AID 1963594); further: nearly all actives have a fitted effect of over 35% in size
Method in brief: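 HEK293 cells stably expressing human DRD2, pre-treated with PDE inhibitor Ro20-1724 (0.1 mM final) and compound 10 min at room temperature, then stimulated with NKH477 (200nM […]) for 30 min. cAMP read by HTRF (665/620 nm).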

[20] = target: D(2) dopamine receptor (Homo sapiens) (UniProt P14416); experiment: Dopamine D2 receptor (DRD2) small molecule antagonists, cell-based qHTS assay (AID 1963595; active means well fitted inhibition curve with a large enough effect in the signal ratio in the repeat runs, with a control signal flat; the % refers to the signal ratio)
Method in brief: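 Antagonism was scored as restored cAMP in HEK293-DRD2 cells. These cells were stimulated with 200 nM NKH477 and 12 nM quinpirole for 30 min at room temperature, in the presence of 0.1 mM Ro20-1724.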

Sequence of D(2) dopamine receptor (Homo sapiens) (P14416 whole entry, looked up): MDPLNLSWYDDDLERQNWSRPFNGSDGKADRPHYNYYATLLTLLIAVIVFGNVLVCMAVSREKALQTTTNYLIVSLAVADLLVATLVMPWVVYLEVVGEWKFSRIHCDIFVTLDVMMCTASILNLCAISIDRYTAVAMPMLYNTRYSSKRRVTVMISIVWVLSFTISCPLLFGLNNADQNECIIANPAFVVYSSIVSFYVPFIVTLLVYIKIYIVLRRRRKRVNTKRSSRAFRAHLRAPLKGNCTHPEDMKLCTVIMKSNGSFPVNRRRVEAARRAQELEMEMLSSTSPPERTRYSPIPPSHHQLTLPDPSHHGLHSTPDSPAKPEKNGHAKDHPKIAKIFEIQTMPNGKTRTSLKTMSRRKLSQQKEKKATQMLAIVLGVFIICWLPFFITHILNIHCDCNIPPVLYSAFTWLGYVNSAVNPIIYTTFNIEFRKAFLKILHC
Sequence of Beta-2 adrenergic receptor (Homo sapiens) (P07550 whole entry, looked up): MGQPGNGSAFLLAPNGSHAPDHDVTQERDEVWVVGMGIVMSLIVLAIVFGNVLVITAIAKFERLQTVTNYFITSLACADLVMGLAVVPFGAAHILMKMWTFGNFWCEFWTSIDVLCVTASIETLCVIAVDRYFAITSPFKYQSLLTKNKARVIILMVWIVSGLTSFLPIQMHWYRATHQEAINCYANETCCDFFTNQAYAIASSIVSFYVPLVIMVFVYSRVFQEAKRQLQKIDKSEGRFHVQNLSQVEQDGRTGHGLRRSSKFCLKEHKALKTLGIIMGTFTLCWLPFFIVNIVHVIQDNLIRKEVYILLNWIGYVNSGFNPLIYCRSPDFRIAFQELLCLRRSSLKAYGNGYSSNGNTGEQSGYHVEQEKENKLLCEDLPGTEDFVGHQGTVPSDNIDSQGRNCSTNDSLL
Sequence of 5-hydroxytryptamine receptor 2A (Homo sapiens) (P28223 whole entry, looked up): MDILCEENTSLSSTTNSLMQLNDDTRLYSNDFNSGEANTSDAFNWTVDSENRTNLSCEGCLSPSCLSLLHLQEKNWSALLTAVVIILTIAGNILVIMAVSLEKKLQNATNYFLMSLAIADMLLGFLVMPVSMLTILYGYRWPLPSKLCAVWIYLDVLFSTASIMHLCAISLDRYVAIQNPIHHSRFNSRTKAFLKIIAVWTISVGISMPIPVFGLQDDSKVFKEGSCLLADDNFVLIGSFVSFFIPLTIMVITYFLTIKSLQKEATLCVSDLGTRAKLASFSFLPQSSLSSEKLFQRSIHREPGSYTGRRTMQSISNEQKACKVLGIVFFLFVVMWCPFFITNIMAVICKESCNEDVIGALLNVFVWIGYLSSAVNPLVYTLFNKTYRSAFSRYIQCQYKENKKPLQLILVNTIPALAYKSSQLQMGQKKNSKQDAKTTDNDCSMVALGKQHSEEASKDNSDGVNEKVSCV
Sequence of Gonadotropin-releasing hormone receptor (Homo sapiens) (P30968 whole entry, looked up): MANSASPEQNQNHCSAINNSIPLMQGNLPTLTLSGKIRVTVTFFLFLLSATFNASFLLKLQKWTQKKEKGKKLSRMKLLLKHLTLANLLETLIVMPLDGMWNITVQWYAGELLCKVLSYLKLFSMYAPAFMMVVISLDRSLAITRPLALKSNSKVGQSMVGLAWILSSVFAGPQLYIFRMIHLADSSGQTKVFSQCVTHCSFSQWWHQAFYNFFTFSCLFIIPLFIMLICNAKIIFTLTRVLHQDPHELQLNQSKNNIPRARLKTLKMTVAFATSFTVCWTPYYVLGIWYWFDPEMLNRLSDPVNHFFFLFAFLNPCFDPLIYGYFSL
Sequence of Muscarinic acetylcholine receptor M1 (Homo sapiens) (P11229 whole entry, looked up): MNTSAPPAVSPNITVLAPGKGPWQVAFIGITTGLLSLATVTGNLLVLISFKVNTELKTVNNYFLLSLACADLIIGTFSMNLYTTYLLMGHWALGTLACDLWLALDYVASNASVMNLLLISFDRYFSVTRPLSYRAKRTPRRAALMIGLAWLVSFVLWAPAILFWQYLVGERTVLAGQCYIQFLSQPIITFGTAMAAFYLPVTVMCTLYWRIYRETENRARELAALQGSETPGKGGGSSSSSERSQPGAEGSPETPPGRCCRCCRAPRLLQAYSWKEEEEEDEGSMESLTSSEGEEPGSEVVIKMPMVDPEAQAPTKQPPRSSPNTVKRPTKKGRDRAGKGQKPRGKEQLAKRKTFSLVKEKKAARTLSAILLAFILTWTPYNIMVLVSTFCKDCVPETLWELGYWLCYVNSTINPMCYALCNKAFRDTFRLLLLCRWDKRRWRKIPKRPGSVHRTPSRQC
Sequence of KiSS-1 receptor (Homo sapiens) (Q969F8 whole entry, looked up): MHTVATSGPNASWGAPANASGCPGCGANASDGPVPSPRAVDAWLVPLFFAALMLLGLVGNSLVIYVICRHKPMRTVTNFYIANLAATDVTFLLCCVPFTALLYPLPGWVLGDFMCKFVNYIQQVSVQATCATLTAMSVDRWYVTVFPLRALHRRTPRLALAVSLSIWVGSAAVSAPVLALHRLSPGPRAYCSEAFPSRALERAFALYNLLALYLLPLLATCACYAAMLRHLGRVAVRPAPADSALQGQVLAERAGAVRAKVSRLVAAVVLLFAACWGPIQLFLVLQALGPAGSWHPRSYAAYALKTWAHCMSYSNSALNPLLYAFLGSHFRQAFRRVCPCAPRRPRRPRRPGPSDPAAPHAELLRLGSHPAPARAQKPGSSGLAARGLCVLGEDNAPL

| SMILES | Potency [1] | Potency [2] | Potency [3] | outcome [4] | outcome [5] | Potency [6] | Potency [7] | Potency [8] | Potency [9] | Potency [10] | Potency [11] | Potency [12] | Potency [13] | Potency [14] | Potency [15] | Potency [16] | Potency [17] | Potency [18] | Potency [19] | Potency [20] |
| --- | --- | --- | --- | --- | --- | --- | --- | --- | --- | --- | --- | --- | --- | --- | --- | --- | --- | --- | --- | --- |
| CC(C)(C)OC(=O)c1ccccc1C(=O)O | inactive | inactive | inactive | inactive | inactive | inactive | inactive | inactive | inactive | inactive | inactive | inactive | inactive | inactive | inactive | inactive | inactive | inactive | inactive | inactive |
| CC(C)(C)NCC(O)COc1ccc(NC(=O)NC2CCCCC2)cc1 (configuration not stated) | inactive | inactive | inactive | inactive | inactive | inactive | inactive | inactive | inactive | inactive | inactive | inactive | inactive | inactive | inactive | inactive | inactive | 4.73 µM (active) |  | inactive |
| CCOc1ccc(NC(=O)OC(C)C)cc1OCC | inactive | inactive | inactive | inactive | inactive | inactive | inactive | inactive | inactive | inactive | inactive | inactive | inactive | inactive | inactive | inactive | inactive | inactive | inactive | inactive |
| Cc1cc(C)c(C=O)c(C)c1 | inactive | inactive | inactive | inactive | inactive | inactive | inactive | inactive | inactive | inactive | inactive | inactive | inactive | inactive | inactive | inactive | inactive | inactive | inactive | inactive |
| CCCCCC#CC(=O)OC | inactive | inactive | inactive | inactive | inactive | inactive | inactive | inactive | inactive | inactive | inactive | inactive | inactive | inactive | inactive | inactive | inactive | inactive | inactive | inactive |
| CCCCCC(=O)OCCc1ccccc1 | inactive | inactive | inactive | inactive | inactive | inactive | inactive | inactive | inactive | inactive | inactive | inactive | inactive | inactive | inactive | inactive | inactive | inactive |  | inactive |
| CO[C@@H]1[C@@H](OC(N)=O)[C@@H](O)[C@H](Oc2ccc3c(O)c(NC(=O)c4ccc(O)c(CC=C(C)C)c4)c(=O)oc3c2C)OC1(C)C | inactive | inactive | inactive | inactive | inactive | inactive | inactive | inactive | inactive | inactive | inactive | inactive | inactive | inactive | inactive | inactive | inactive | inactive | inactive | inactive |
| N#CC1(N)CCCCC1 | inactive | inactive | inactive | inactive | inactive | inactive | inactive | inactive | inactive | inactive | inactive | inactive | inactive | inactive | inactive | inactive | inactive | inactive | inactive | inactive |
| CC1CCCO1 (configuration not stated) | inactive | inactive | inactive | inactive | inactive | inactive | inactive | inactive | inactive | inactive | inactive | inactive | inactive | inactive | inactive | inactive | inactive | inactive |  | inactive |
| CCCCOCC | inactive | inactive | inactive | inactive | inactive | inactive | inactive | inactive | 1.62 µM (active) | inactive | inactive | inactive | inactive | inactive | inactive | inactive | inactive | inactive | inactive | inactive |
| COC(=O)c1ccccc1Cl | inactive | inactive | inactive | inactive | inactive | inactive | inactive | inactive | inactive | inactive | inactive | inactive | inactive | inactive | inactive | inactive | inactive | inactive | inactive | inactive |
| CCOC(=O)C(C)(C)C | inactive | inactive | inactive | inactive | inactive | inactive | inactive | inactive | inactive | inactive | inactive | inactive | inactive | inactive | inactive | inactive | inactive | inactive | inactive | inactive |
| Cc1c(N=C=O)cccc1N=C=O | inactive | inactive | inactive | inactive | inactive | inactive | inactive | inactive | inactive | inactive | inactive | inactive | inactive | inactive | inactive | inactive | inactive | inactive | inactive | inactive |

From PubChem BioAssay (Tox21)
